# Reference: PubChem BioAssay (NCATS)
# Several values for one entry are separate records, joined by “and”; a condition that tells them apart may be missing. Equal entries are not always repeated. Records with an inconclusive call do not appear. A call without a number means that no potency is given here. Activity calls are given as the source filed them. Unless noted, calls come from the whole dose curve; as a rule, active = well fitted curve in the direction sought with a large enough effect; inconclusive = small, poorly fitted or top-dose-only effect, or another doubt; inactive = no such curve, though single readings can be large; an effect the other way counts as inactive or inconclusive.
# Legend:
# [1] = target: Tyrosine-protein kinase Yes (Homo sapiens) (UniProt P07947); experiment: qHTS for small molecule inhibitors of Yes1 kinase: Primary Screen (AID 686947); settings: Yes1 kinase biochemical qHTS inhibition; series mostly up to 76.9 µM; note: potency is the fitted concentration of half-maximal effect; nearly all actives have a fitted effect of over 60% in size
# Chain of Tyrosine-protein kinase Yes (Homo sapiens) (P07947 whole entry, looked up): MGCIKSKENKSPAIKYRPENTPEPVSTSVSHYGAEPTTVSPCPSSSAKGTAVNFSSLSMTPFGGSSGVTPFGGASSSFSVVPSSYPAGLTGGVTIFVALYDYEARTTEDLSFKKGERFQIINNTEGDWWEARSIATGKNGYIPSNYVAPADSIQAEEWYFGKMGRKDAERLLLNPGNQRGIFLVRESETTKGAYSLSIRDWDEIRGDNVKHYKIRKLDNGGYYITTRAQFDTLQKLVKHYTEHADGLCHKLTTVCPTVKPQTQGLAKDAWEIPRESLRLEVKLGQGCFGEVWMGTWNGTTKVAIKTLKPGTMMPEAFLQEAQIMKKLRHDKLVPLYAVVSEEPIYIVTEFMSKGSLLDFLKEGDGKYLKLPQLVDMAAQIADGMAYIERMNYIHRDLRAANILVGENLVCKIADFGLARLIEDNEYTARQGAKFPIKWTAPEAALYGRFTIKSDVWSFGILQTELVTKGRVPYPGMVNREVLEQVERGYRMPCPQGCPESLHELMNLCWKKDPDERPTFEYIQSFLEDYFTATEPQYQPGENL
# Procedure, shortened: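 Yes1 (4 nM) preincubated 20 min with compound, then 60 min room-temperature reaction with 0.1 mM ATP and 0.3 mg/mL poly(E4Y) in pH 7.5 Tris, 10 mM MgCl2. ADP measured by ADP-Glo luminescence, normalised to enzyme/no-enzyme controls.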
# [2] = qHTS for small molecule inhibitors of Yes1 kinase: Counter Assay (AID 686950); settings: series mostly up to 76.9 µM;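 note: no kinase present so only ADP-Glo detection of a fixed ADP amount is tested; luminescence from ADP-Glo reporting ADP in a fixed ATP and ADP mixture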
# Procedure, shortened: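 Luminescence read-out from ADP-Glo quantifies a fixed ADP amount (0.02 mM ADP with 0.08 mM ATP) after 60 min at room temperature; signal is normalized between DMSO wells with ATP/ADP and with 0.1 mM ATP alone.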
# [3] = qHTS profiling of the MIPE4 collection as inhibitors of Plasmodium falciparum (HB3) proliferation (AID 743347; call rule not given here); settings: P. falciparum HB3 in erythrocytes, SYBR Green DNA, 72 h; at 28.5 µM (top of the series)
# Procedure, shortened: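 Erythrocytes infected with P. falciparum (0.3% parasitemia, 2.5% hematocrit) incubated with compounds 72 h at 37 C, 5% CO2. Lysis with saponin/Triton buffer containing SYBR Green I, overnight at room temperature in the dark; DNA fluorescence (485/535 nm) normalised to 0.29 uM artemisinin and DMSO.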
# [4] = target: DNA repair nuclease/redox regulator APEX1 (Homo sapiens) (UniProt P27695); experiment: qHTS Validation Assay for Inhibitors of the Human Apurinic/apyrimidinic Endonuclease 1 (APE1) (AID 1705;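 note: TAMRA fluorescence gain over two minutes as APE1 cuts a quenched THF abasic duplex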); settings: purified APE1 endonuclease activity, fluorescence, titration; series mostly up to 57.1 µM
# Chain of DNA repair nuclease/redox regulator APEX1 (Homo sapiens) (P27695 whole entry, looked up): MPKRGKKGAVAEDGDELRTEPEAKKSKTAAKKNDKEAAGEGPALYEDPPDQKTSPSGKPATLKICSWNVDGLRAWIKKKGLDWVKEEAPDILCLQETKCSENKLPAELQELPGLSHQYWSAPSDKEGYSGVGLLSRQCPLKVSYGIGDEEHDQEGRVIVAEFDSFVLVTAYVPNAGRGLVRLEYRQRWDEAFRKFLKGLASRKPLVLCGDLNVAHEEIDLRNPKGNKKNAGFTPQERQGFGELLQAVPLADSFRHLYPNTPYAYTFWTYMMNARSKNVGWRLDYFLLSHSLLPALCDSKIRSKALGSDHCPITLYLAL
# Procedure, shortened: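 Substrate: 50 nM final fluorophore/quencher THF-abasic duplex. Enzyme preincubated with compounds 15 min, RT. Progress derived from fluorescence difference, third minus first kinetic read.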
# [5] = Counterscreen for APE1 Inhibitors: Fluorescent Dye Displacement Validation Assay (AID 1707); settings: fluorescent dye displacement from DNA; series mostly up to 57.1 µM
# Procedure, shortened: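 Compounds are scored by their ability to displace Thiazole Orange (250 nM) from a 50 nM TAMRA-tagged duplex bearing a tetrahydrofuran abasic site. Buffer is 50 mM Tris-HCl pH7.5, 50mM NaCl, 2 mM MgCl2, 0.01% Tween-20.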
# [6] = target: Endonuclease 4 (Escherichia coli (strain K12)) (UniProt P0A6C1); experiment: Counterscreen for APE1 Inhibitors: qHTS Validation Assay for Inhibitors of Endonuclease IV (AID 1708); settings: E. coli endonuclease IV, DNA cleavage fluorescence; series mostly up to 57.1 µM
# Procedure, shortened: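 qHTS concentration-response format; LOPAC1280 tested under APE1-screen conditions. 2 nM enzyme, 15 min compound preincubation at RT, then 50 nM TAMRA/BHQ-2 abasic substrate; kinetic fluorescence read, three reads at 60 s intervals.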
# [7] = qHTS for differential inhibitors of proliferation of Plasmodium falciparum line 7G8 (AID 1815); settings: Plasmodium falciparum 7G8 proliferation inhibition; series mostly up to 28.7 µM;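 note: potency is the fitted concentration of half-maximal effect; parasite growth measured after three days of incubation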
# [8] = qHTS for differential inhibitors of proliferation of Plasmodium falciparum line W2 (AID 1883); settings: Potency: Plasmodium falciparum W2 proliferation inhibition; series mostly up to 28.7 µM;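 note: potency is the fitted concentration of half-maximal effect; parasites grown with compound for 72 h before lysis and staining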
# [9] = target: ATP-dependent DNA helicase Q1 (Homo sapiens) (UniProt P46063); experiment: qHTS Validation Assay for Inhibitors of RecQ-Like Dna Helicase 1 (RECQ1) (AID 2353); settings: recombinant RECQ1 helicase DNA unwinding assay; series mostly up to 25.6 µM
# Chain of ATP-dependent DNA helicase Q1 (Homo sapiens) (P46063 whole entry, looked up): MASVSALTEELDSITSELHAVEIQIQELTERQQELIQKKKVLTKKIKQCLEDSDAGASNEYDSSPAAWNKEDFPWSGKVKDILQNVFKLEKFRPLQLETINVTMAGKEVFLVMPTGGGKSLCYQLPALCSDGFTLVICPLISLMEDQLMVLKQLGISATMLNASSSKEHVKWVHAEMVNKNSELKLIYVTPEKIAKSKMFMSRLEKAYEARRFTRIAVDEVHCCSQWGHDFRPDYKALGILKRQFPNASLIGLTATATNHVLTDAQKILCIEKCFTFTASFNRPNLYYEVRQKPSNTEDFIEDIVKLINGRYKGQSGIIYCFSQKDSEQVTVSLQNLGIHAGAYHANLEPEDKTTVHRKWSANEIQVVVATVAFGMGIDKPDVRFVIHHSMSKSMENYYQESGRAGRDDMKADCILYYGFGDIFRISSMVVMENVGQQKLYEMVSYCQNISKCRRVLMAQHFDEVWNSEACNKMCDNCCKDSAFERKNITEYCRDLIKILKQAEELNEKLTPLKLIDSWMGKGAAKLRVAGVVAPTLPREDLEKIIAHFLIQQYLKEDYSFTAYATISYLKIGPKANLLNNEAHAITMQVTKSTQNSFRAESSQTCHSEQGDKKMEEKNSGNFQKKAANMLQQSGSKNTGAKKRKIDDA
# Procedure, shortened: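 50 nM RECQ1T1 preincubated 15 min with compound in Tris pH 8.0 buffer with MgCl2, DTT, Tween-20 and 2.5 ug/ml poly(dI-dC); started with 200 nM TAMRA/BHQ-2 forked duplex and 2 mM ATP. Unwinding read as fluorescence (525/598 nm), two reads 2 h apart.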
# [10] = Quantitative high throughput screen for delayed death inhibitors of the malarial parasite plastid, 96 hour incubation (AID 488745); settings: Plasmodium falciparum growth; series mostly up to 28.7 µM;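 note: luciferase-expressing P. falciparum in erythrocytes at 2% hematocrit and 0.1% parasitemia; nearly all actives have a fitted effect of over 70% in size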
# Procedure, shortened: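 Infected erythrocytes were added to compound in Albumax-supplemented RPMI 1640 at 0.1% parasitemia and 2% hematocrit (final), incubated 96 h at 37 C under 5% CO2, then luciferase reagent was added and luminescence measured.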
# [11] = Quantitative high throughput screen for delayed death inhibitors of the malarial parasite plastid, 48 hour incubation (AID 488752); settings: Plasmodium falciparum growth; series mostly up to 28.7 µM; note: nearly all actives have a fitted effect of over 65% in size
# Procedure, shortened: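 Readout is firefly luciferase luminescence from a reporter integrated into the parasite genome, with lower signal taken as inhibited growth. Infected red cells (0.1% parasitemia, 2% hematocrit final) are cultured with compound for one 48 h cycle at 37 C.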
# [12] = target: Transient receptor potential cation channel subfamily V member 1 (Homo sapiens) (UniProt Q8NER1); experiment: HTS Assay for Compounds that Act as Enhancers of the Vanilloid Receptor 1 (AID 488979); settings: TRPV1-expressing cells, enhancer of channel activity, stimulated with capsaicin at EC20; series mostly up to 41.7 µM
# Chain of Transient receptor potential cation channel subfamily V member 1 (Homo sapiens) (Q8NER1 whole entry, looked up): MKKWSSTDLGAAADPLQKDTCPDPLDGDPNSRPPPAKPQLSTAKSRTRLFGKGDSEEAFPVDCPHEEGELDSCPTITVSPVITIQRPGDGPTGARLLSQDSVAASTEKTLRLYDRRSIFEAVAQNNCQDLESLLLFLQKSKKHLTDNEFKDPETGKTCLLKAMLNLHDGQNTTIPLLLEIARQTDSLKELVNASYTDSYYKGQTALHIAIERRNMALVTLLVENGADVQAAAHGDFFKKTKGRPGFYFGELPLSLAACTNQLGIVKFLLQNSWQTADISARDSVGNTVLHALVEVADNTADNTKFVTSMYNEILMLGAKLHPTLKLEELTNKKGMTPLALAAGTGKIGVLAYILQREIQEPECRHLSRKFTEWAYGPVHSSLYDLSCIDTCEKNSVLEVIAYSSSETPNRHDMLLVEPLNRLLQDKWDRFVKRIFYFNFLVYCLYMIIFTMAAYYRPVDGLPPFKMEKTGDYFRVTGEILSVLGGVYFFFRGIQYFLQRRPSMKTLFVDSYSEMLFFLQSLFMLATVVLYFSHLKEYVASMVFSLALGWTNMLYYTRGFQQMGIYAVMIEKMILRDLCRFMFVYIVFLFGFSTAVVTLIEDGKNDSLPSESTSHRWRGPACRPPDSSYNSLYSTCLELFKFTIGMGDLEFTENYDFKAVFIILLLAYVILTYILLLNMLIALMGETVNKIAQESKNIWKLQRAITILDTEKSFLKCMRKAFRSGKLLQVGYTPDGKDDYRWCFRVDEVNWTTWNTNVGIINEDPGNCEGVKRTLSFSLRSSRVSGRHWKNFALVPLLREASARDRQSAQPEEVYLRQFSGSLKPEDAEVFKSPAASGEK
# Procedure, shortened: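 Calcium influx kinetics via Fluo-8 (480/520 nm) in TRPV1-expressing cells, 2000/well cultured overnight at 35.5C. Compound-alone read 3 min (agonist phase), followed by EC20 capsaicin challenge for 2 min (enhancer phase).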
# [13] = target: Thyrotropin receptor (Homo sapiens) (UniProt P16473); experiment: qHTS Assay for Antagonists of the Thyroid Stimulating Hormone Receptor (AID 488980); settings: TSHR-expressing cells, cAMP antagonist read-out; series mostly up to 57.5 µM
# Chain of Thyrotropin receptor (Homo sapiens) (P16473 whole entry, looked up): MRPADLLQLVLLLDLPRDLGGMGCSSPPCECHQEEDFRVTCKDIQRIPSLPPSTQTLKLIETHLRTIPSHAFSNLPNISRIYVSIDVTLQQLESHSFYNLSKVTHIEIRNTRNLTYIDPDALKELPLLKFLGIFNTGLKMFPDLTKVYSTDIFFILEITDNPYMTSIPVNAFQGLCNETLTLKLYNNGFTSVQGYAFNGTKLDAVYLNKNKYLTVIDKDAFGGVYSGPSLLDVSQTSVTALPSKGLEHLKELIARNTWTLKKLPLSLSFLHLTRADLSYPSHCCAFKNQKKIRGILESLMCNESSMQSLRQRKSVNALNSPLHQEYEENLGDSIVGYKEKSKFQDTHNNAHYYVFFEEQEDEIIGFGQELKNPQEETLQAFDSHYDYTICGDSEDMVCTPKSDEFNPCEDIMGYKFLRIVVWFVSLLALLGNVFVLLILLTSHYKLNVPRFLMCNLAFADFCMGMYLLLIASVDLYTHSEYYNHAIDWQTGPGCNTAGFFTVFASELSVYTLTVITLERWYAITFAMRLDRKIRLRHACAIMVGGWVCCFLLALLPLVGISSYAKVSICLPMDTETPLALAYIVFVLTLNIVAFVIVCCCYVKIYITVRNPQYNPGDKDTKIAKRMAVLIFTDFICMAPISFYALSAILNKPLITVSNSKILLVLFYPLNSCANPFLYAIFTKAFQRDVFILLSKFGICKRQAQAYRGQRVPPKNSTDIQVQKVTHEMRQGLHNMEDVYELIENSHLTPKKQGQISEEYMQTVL
# Procedure, shortened: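 Inhibition of TSH-stimulated cAMP accumulation was quantified by homogeneous time-resolved FRET in TSHR-transfected HEK293 cells. Agonist: TSH, 4 nM final (EC80).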
# [14] = target: Galactokinase (Homo sapiens) (UniProt P51570); experiment: qHTS Validation Assay for Inhibitors of Human Galactokinase (GALK) (AID 493189); settings: purified human GALK enzyme activity, qHTS 7-point titration; series mostly up to 57.5 µM
# Chain of Galactokinase (Homo sapiens) (P51570 whole entry, looked up): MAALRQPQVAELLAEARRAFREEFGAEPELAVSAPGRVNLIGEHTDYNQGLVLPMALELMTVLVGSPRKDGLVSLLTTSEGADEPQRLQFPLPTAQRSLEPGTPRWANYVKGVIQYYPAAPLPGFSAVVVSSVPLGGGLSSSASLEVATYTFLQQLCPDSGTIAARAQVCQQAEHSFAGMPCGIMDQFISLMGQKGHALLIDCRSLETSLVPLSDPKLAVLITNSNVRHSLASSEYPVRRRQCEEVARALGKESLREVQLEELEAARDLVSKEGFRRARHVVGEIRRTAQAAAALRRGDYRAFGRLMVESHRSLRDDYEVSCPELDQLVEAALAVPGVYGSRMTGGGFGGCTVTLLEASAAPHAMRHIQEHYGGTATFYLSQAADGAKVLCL
# Procedure, shortened: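 Enzyme activity is inferred from ATP consumption: human GALK phosphorylates galactose (100 uM) using 35 uM ATP for 1 h at room temperature, and luciferase-based Kinase-Glo Plus reports unconsumed ATP.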
# [15] = Validation screen for small molecules that induce DNA re-replication in SW480 colon adenocarcinoma cells (AID 504364); settings: DNA re-replication phenotype (high-content imaging); series mostly up to 46.1 µM
# Procedure, shortened: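 250 cells/well; compound pinned in; 48 hr, 37 C, 5% CO2; Hoechst added, 40 min; nuclear fluorescence imaged, 405 ex / 500-530 em; re-replication scored as increase in high-intensity nuclei.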
# [16] = NCATS anti-infectives library activity on the primary C. elegans qHTS viability assay (AID 1745855; calls by dose curve; note: potency is the fitted concentration of half-maximal effect); settings: C. elegans worm area imaging, day 7; series mostly up to 41.8 µM
# Procedure, shortened: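 Viability read-out is GFP fluorescence of PE254-GFP-FLuc C. elegans, measured by laser cytometry (488 nm) at day 0, 3 and 7. Ten L1 worms per well were incubated 7 days at 21 °C with compounds and bacterial capsules in S medium.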
# [17] = target: Bile acid receptor (Homo sapiens) (UniProt Q96RI1); experiment: qHTS assay for small molecule antagonists of farnesoid X receptor signaling (AID 588526; calls by dose curve); settings: HEK293T FXR-UAS-bla, beta-lactamase ratio, antagonist mode; series mostly up to 76.7 µM
# Chain of Bile acid receptor (Homo sapiens) (Q96RI1 whole entry, looked up): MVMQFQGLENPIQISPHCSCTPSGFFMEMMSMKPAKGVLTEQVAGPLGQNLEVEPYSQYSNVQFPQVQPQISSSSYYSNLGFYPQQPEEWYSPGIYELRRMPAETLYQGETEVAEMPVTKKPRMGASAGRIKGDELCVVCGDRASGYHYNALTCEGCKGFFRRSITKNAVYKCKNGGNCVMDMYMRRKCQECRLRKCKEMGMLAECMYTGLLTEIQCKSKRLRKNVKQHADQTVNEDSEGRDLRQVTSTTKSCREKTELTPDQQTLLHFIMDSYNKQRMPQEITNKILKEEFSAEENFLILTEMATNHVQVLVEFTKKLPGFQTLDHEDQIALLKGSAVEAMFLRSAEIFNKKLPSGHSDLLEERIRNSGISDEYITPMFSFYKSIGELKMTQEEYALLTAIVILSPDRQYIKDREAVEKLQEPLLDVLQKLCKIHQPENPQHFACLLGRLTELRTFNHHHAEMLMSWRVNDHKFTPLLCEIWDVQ
# Procedure, shortened: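 Beta-lactamase reporter antagonist mode: HEK293T FXR-UAS-bla cells, titrated compound, CDCA stimulation, 16 h 37 C, CCF4 dye 2 h RT. Data normalized to CDCA 50 uM and DMSO; Hill-fit IC50.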
# [18] = target: Glucocorticoid receptor (Homo sapiens) (UniProt P04150); experiment: qHTS assay for small molecule agonists of glucocorticoid receptor signaling (AID 588532; active = well fitted curve in the direction sought with a large enough effect in the signal ratio, with a control signal flat; the % refers to the signal ratio); settings: HeLa MMTV-bla, beta-lactamase ratio, agonist, 18 h; stronger effect = higher value; percent of dexamethasone control, DMSO zero
# Chain of Glucocorticoid receptor (Homo sapiens) (P04150 whole entry, looked up): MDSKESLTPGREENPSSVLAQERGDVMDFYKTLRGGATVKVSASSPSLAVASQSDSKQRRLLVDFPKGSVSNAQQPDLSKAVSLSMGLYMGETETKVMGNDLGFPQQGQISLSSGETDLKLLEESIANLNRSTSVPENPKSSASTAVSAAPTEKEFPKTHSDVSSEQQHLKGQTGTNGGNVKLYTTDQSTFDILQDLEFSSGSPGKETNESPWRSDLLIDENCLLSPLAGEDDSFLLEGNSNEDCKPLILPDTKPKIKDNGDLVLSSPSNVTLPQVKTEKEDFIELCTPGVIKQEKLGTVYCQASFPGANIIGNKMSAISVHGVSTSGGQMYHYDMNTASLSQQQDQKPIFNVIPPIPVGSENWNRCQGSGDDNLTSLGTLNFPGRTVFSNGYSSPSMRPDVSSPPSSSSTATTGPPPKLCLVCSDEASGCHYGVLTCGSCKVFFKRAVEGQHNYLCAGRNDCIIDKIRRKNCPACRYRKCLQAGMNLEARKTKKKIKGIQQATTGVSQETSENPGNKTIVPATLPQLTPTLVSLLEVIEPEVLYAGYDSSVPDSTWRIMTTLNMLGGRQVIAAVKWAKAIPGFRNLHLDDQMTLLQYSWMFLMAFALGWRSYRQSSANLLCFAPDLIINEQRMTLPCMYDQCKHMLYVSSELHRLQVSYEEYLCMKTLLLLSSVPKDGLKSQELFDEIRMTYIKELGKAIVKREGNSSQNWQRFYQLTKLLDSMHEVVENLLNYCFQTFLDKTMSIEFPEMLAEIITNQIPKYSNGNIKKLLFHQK
# Procedure, shortened: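 Quantitative HTS using CellSensor MMTV-bla HeLa cells in charcoal/dextran-treated serum; compounds tested up to 92 uM. After 18 h at 37 C, CCF4 dye reported reporter induction.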
# [19] = qHTS assay for small molecule activators of the nuclear factor-kappa B (NF-kB) signaling pathway (AID 651749; active = well fitted activation curve with a large enough effect in the signal ratio; the % refers to the signal ratio); settings: NF-kB-bla ME-180 cells, beta-lactamase FRET ratio, 16 h; stronger effect = higher value
# Procedure, shortened: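 Readout: beta-lactamase reporter driven by an NF-kB response element, detected fluorescently as loss of FRET. Cells were the ME-180 line, treated 16 hr at 37C with pin-transferred compound.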
# [20] = qHTS assay for small molecule agonists of the antioxidant response element (ARE) signaling pathway measured by Nrf2-dependant transcriptional activity (AID 720636; active = well fitted curve in the direction sought with a large enough effect in the repeat runs; an effect the other way counts as inactive or inconclusive;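 note: HepG2 cells with an ARE-driven luciferase reporter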); settings: ARE-luc HepG2, Nrf2 luciferase reporter, 16 h; series mostly up to 92.4 µM
# Procedure, shortened: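 In HepG2 cells engineered with an Nrf2-responsive luciferase gene, ARE induction was quantified as luminescence after 16 hr compound treatment at 37 C.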
smiles,measurement,setting,value
Fc1ccc(-c2nc3n(c2-c2ccncc2)CCS3)cc1,Potency,[1],0.519 µM (active)
same,outcome,[2],inactive
CN[C@@H]1[C@H](O)[C@H](O[C@@H]2[C@H](O)[C@@H](O[C@H]3O[C@H]([C@@H](C)NC)CC[C@H]3N)[C@@H](N)C[C@H]2N)OC[C@]1(C)O,"growth, % of control",[3],107%
COc1ccc2c(c1)c(CC(=O)N1CCOCC1)c(C)n2C(=O)c1ccc(Cl)cc1,Potency,[4],inactive
same,Potency,[5],inactive
same,Potency,[6],inactive
same,Potency,[7],10 µM (active)
same,Potency,[8],12.6 µM (active)
same,Potency,[9],inactive
same,Potency,[10],inactive
same,Potency,[11],inactive
same,outcome,[12],inactive
same,outcome,[13],inactive
same,outcome,[14],inactive
same,outcome,[15],inactive
N#CC(=C(/N)Sc1ccccc1N)/C(C#N)=C(\N)Sc1ccccc1N,Potency,[16],5.15 µM (active)
CC(=O)[C@H]1[C@H](C#N)C[C@H]2[C@@H]3CC=C4C[C@@H](O)CC[C@]4(C)[C@H]3CC[C@@]21C,outcome,[17],inactive
same,activation,[18],-8.47% (inactive) and 3.7% (inactive)
same,activation,[19],-1.18% (inactive) and -2.42% (inactive)
same,outcome,[20],inactive
